In the library only some 12% were active in any assay of this set; here they are far more common.
NS1 inh: blocks influenza NS1 protein function; Potency, µM (doses to about 46.1 µM); actives 0.4% (n = 270,000); further: actives are rising curves; nearly all actives have a fitted effect of over 50% in size
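A cell-based growth assay was used: compounds that relieve NS1-induced slow growth of budding yeast raise OD600. Assay medium was yeast nitrogen base with ammonium sulphate and -URA supplement, pH 6.0, with 2% galactose.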
CHX counter: affects cycloheximide protein synthesis inhibition readout, counter-screen; cell reporter, cycloheximide protein synthesis inhibition counterscreen; max response, %; actives 12% (n = 300,000); in the data active means max response mostly above about 13%, no sharp cut-off; inactive means mostly below about 14%; further: read at 38.3 µM for the half of the compounds with a filed dose
Shiga toxin inh: inhibitors of Shiga toxin in Vero cells | Vero cells, Shiga toxin protein synthesis inhibition reporter | inhibition, % at 38.7 µM | actives 9.2% (n = 290,000); in the data active means inhibition mostly above about 28%, no sharp cut-off; inactive means mostly below about 43%
SARS PLpro yeast: SARS-CoV PLP inhibition in yeast | Potency, µM (top dose mostly 32.9 µM), usual class: activators | S. cerevisiae expressing SARS-CoV PLpro, growth rescue | actives 0.19% (n = 330,000); further: nearly all actives have a fitted effect of over 55% in size
Hits are given with their value; – = inactive; ? = inconclusive; · = no result given; + = active, no number. Unless noted, the call rests on the fitted dose curve.

SMILES	NS1 inh	CHX counter	Shiga toxin inh	SARS PLpro yeast
Cc1cccc(NC(=O)CNC(=O)c2sc3ccccc3c2Cl)n1	·	·	·	–
O=C(c1cccc(Cl)c1)N1CCN(Cc2ccc3c(c2)OCO3)CC1	?	–	–	–
Cn1c(=O)c2c(nc(/C=C/c3cccc(Cl)c3)n2C)n(C)c1=O	–	·	·	·
CCOC(=O)c1ccc(-c2ccc(C=O)o2)cc1	–	48	80	–
CCN(CC(=O)NCc1ccc(F)cc1)CC(=O)Nc1cc(S(=O)(=O)N(C)C)ccc1C	·	·	·	–
Cc1ccc(NC(=O)CCN2C(=O)c3ccccc3S2(=O)=O)cc1C	·	·	·	–
CC(C)(C)c1ccc(-c2cc(C(=O)NNC(=O)Nc3ccccc3)c3ccccc3n2)cc1	–	22	–	–
S=C(NCc1ccccc1)Nc1cccc(Cl)c1	–	–	–	–
CON(C)C(=O)/C=C/CCCCNC(=O)OC(C)(C)C	·	·	·	–
COc1ccc(-c2cc(C(=O)NN)[nH]n2)cc1	–	22.1	+	–
O=C(NC(=S)Nc1ccc(CN2CCCCC2)cc1)c1cc2ccccc2o1	–	14.2	–	–
Cc1ccc(S(=O)(=O)NCC(=O)NCC(=O)OCc2c(F)cccc2Cl)cc1	–	13	–	–
C=CCn1c(-c2cc(-c3ccc(C)cc3)nc3ccccc23)n[nH]c1=S	·	–	–	–
CCc1c(C(=O)N/N=C/c2ccsc2)csc1C	–	39	+	–
Cn1c2ccccc2c2cc(/C=N/NC(=O)c3cc(O)ccc3O)ccc21	–	12	–	–
COc1ccc(NC(=O)c2cc(S(=O)(=O)N3CCc4ccccc43)cn2C)cc1	–	14	28	–
Nc1cc(N)nc(SCCOc2ccccc2)n1	–	36	55	–
Cc1cccc(N2CCN(C(=O)CCNS(=O)(=O)c3cccs3)CC2C)c1 (stereo unspecified)	–	15.6	65.5	–
C(=N/Nc1nc(-c2ccccc2)cc(-c2ccccc2)n1)/c1cccnc1	?	61	69	–
COc1ccccc1N1CCN(C(=O)c2ccc(Cl)c(S(=O)(=O)NCc3ccco3)c2)CC1	–	28	–	–
c1ccc(COc2cccc(CNCc3cccs3)c2)cc1	–	23.6	–	–
CCN(CC(=O)Nc1ccc(NC(C)=O)cc1)C(=O)CCCN1C(=O)c2ccccc2C1=O	·	·	·	–
Cc1nnc(SCc2cccc3ccccc23)s1	–	52	71	–
Cc1[nH]n2c(=O)c3c(nc2c1-c1ccc(F)cc1)CCCC3	–	–	–	–
CC[C@H](C)[C@@H](NC(=O)O[C@@H]1C(=O)c2cc(Br)ccc2O[C@H]1c1cccc(OC)c1)C(=O)OC	–	–	–	–
SMILES	NS1 inh	CHX counter	Shiga toxin inh	SARS PLpro yeast
O=Cc1ccc(OCC(=O)N2CCc3ccccc32)c(Br)c1	·	·	·	–
COc1ccc(CCNC(=O)C2CC(c3c(Cl)cccc3Cl)=NO2)cc1 (stereo unspecified)	–	–	–	–
O=C1CCC(C(=O)N2CCCCO2)CN1CCc1ccc(Cl)cc1 (stereo unspecified)	–	20.0	–	–
C(=C\c1ccc(/C=C/c2ccccc2)nn1)/c1ccccc1	–	–	–	–
O=C(NCC(c1cccnc1)N1CCOCC1)Oc1ccccc1 (stereo unspecified)	–	24	75	–
CCN=c1scc(C)n1/N=C/c1ccc(O)c(O)c1O	–	25.4	–	–
N[C@@H](CCCCO)C(=O)O	–	·	·	·
CC(C)(C)C(=O)COC(=O)c1ccc(O)cc1	–	–	40.3	–
CC(C(=O)N1CCN(c2ccccc2)CC1)c1ccc([N+](=O)[O-])cc1 (stereo unspecified)	–	–	–	–
Cc1ccnc(NC(=O)c2sc3ccccc3c2Cl)c1	–	42.2	89.2	–
Cc1ccccc1SC1CCN(Cc2nc(C3CC3)no2)CC1	–	19.3	–	–
Cc1ccc(N2C(=O)CC(Nc3ccc(Cl)c(S(=O)(=O)N(C)C)c3)C2=O)c(C)c1 (stereo unspecified)	–	–	–	–
CCOC(=O)c1ccc(NC(=O)C2CCCN(c3cnccn3)C2)cc1 (stereo unspecified)	–	29	34	–
O=C(NCc1cccs1)C1CCN(c2ccc(S(=O)(=O)N3CCOCC3)cc2Cl)CC1	–	–	–	–
O=C(Cc1c(F)cccc1Cl)NNC(=O)c1cccs1	·	·	·	–
CCS(=O)(=O)N1Cc2ccccc2CC1C(=O)Nc1cccc(OC)c1 (stereo unspecified)	–	24	124	–
O=S(=O)(N/N=C1/CC(c2ccccc2)Oc2ccccc21)c1ccc(Br)cc1 (stereo unspecified)	–	28	–	–
O=C(NCc1cnn(-c2ccccc2)c1)C1CCC(=O)N(C2CC2)C1 (stereo unspecified)	–	–	–	–
Cc1ccc(CNC(=O)CSc2ccc(-c3ccccn3)nn2)cc1	·	–	–	?
Cc1cccc(C(=O)Nc2cccc(OC(=O)c3cccc(C)c3)c2)c1	–	34	–	–
Cc1ccc2nc(NC(=O)CNS(=O)(=O)c3ccc(Br)s3)sc2c1	–	22	–	–
CN(Cc1ccco1)S(=O)(=O)c1csc(C(N)=O)c1	–	–	–	–
CSc1nc2ccc(NC(=O)CSc3nnc(N)s3)cc2s1	–	33.4	–	–
COc1c(C)cccc1C(=O)Nc1cc(-c2nn3c(C)nnc3s2)ccc1C	–	·	·	·
CCN(CC)c1ccc(CNCCc2ccccc2F)cc1	–	–	–	–
SMILES	NS1 inh	CHX counter	Shiga toxin inh	SARS PLpro yeast
COCC(C)n1c(C)cc(C(=O)CSc2nnc(N)s2)c1C (stereo unspecified)	–	24	–	–
CN1CCN(C(=S)NC(=O)c2ccc(Br)cc2)CC1	–	13	36	–
CCOc1ccc(/C=C/C(=O)c2ccccc2)cc1OC	–	55.6	80.1	–
O=C(Nc1ccc(-c2ccccc2)cc1)c1ccccc1	–	–	·	–
CC(=O)C(Sc1nc(N(C)C)nc(N(C)C)n1)C(=O)Nc1ccccc1 (stereo unspecified)	–	–	–	–
COc1cc(-c2cc3nc4ccccc4n3c(N)c2C#N)cc(OC)c1OC	–	–	–	–
COc1ccc(Cl)cc1Nc1ncnc2sc(C)c(S(=O)(=O)N3CCC(C)CC3)c12	–	–	–	–
CC(=NNC(=O)c1cccc(S(=O)(=O)N2CCOCC2)c1)c1ccccc1	·	·	·	–
O=C(O)C(=O)/C(=C\c1ccccc1)c1ccc2ccccc2n1	–	34	89	–
O=C(NCc1nnc(SCc2ccc(F)cc2)n1-c1ccc(F)cc1)C12CC3CC(CC(C3)C1)C2	–	–	–	–
N#CCSc1nccc(/C=C/c2ccccc2)n1	·	42.0	39.6	–
O=c1oc2ccccc2cc1-c1cn2cccnc2n1	–	57.1	102.8	–
COC(=O)c1ccc(OCC(=O)c2ccc(C)c(C)c2)cc1	–	24	82	–
COc1ccc(C(=O)CNc2cccc(F)c2)cc1	–	50	87	–
Cc1cc2c(c(C)c1Cl)C(c1ccc3c(c1)OCO3)CC(O)(c1ccccc1)O2 (stereo unspecified)	·	–	–	·
CCOC(=O)Cc1csc(NC(=O)c2cc(=O)c3ccccc3o2)n1	–	–	–	–
CCSc1nnc2c3cc(CC)ccc3n(C)c2n1	–	+	–	–
CCOC(=O)N/N=C/c1c(C)nn(-c2cccc(C(F)(F)F)c2)c1Cl	–	13	–	–
O=[N+]([O-])c1cccc(/C([O-])=C(/C(=S)Nc2ccccc2)[n+]2ccccc2)c1	?	80.4	+	–

From PubChem
